# Experimental data: PubChem BioAssay (NCATS)
# Records with an inconclusive call do not appear. Unmarked numbers belong to inactive results. Calls of active or inactive are those of the source. Calls follow the shape of the dose curve; as a rule, active = well fitted inhibition curve with a large enough effect; inconclusive = small, poorly fitted or top-dose-only effect; inactive = flat fitted curve, though single readings scatter.
# Legend:
# HEK293 = assay: Cytotoxic Profiling of Annotated Libraries Using Quantitative High-Throughput Screening (AID 1296008); settings: Five cell lines viability, CellTiter-Glo ATP luminescence, 48-72 h; max response: stronger effect = lower value; also: potency is read from the fitted curve at half-maximal effect; as to max response: % is scaled to controls: 0 for no effect and ±100 for the full control effect
# Procedure, shortened: (§1)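 Cytotoxicity was measured as CellTiter-Glo ATP luminescence, read after 10 min at room temperature. Compound treatment of the cells lasted 48 or 72 hr at 37 degrees Celsius in a qHTS format.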
# HaCat [1] = assay: as above; settings: Five cell lines viability, CellTiter-Glo ATP luminescence, 48-72 h; max response: stronger effect = lower value
# Procedure, shortened: as §1
# HACAT [2] = assay: qHTS assay to identify novel small-molecules to repurpose for Merkel cell carcinoma treatment (AID 1296009); settings: MCC and control cell lines, CellTiter-Glo viability, 72 h; at 44.8 µM (top of the series) unless noted
# Procedure, shortened: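 Cell viability measured by CellTiter-Glo following 72 hr compound treatment at 37 degree celsius, with NPC and MIPE libraries tested in 8- and 11-point concentration series.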
# NIH3T3 = assay: Cytotoxic Profiling of Annotated Libraries Using Quantitative High-Throughput Screening (AID 1296008); settings: Five cell lines viability, CellTiter-Glo ATP luminescence, 48-72 h; max response: stronger effect = lower value; also: potency is read from the fitted curve at half-maximal effect; as to max response: % is scaled to controls: 0 for no effect and ±100 for the full control effect
# Procedure, shortened: as §1
# Also: nearly all actives have a fitted effect of over 60% in size.
smiles,measurement,setting,value
CC(C)CCNC(=O)c1ccc2c(c1)nc(Nc1n[nH]c3ccc(-c4ccccc4OC(F)(F)F)cc13)n2C1CCC(O)CC1 (stereo unspecified),Potency,HEK293,9.2 µM (active)
same,outcome,HaCat [1],inactive
same,outcome,HACAT [2],inactive
C=C1CO[C@@]2(O[C@H]3CC4C5CC=C6C[C@@H](O)C[C@@H](O[C@@H]7OC[C@H](O)[C@H](O[C@@H]8OC[C@@H](O)[C@H](O)[C@H]8O)[C@H]7O[C@@H]7O[C@@H](C)[C@H](OC(C)=O)[C@@H](OC(C)=O)[C@H]7OC(C)=O)[C@]6(C)C5CC[C@]4(C)[C@@H]3[C@@H]2C)[C@@H](O)[C@H]1OC1OC(C)C(O)C(O)C1O (stereo partly specified),max response,HEK293,-19.9%
same,outcome,HaCat [1],inactive
same,outcome,NIH3T3,inactive
same,outcome,HACAT [2],inactive [at 9.27 µM]
O=C(Nc1ccc(-c2ccnc(Nc3ccc(N4CCOCC4)cc3)n2)cc1)C1CCCN1 (stereo unspecified),Potency,HEK293,6.51 µM (active)
same,outcome,HaCat [1],inactive
same,outcome,HACAT [2],inactive
Cc1cc2c(c(=O)o1)C=C1CC[C@H]([C@H](C)Cn3cnc(=N)c4[nH]cnc43)C[C@@H]1O2,Potency,HEK293,8.2 µM (active)
same,outcome,HaCat [1],inactive
same,max response,NIH3T3,-1.79%
same,outcome,HACAT [2],inactive
Cc1cn(CCN2CCN(c3ccccc3-c3cc(C#N)cc(C(=O)NCCCN4CCCC4)c3)CC2)c2ccccc12,Potency,HEK293,14.8 µM (active)
same,Potency,NIH3T3,16.6 µM (active)
CCCC(CCC)C(=O)Nc1ccn([C@@H]2O[C@H](CO)[C@@H](O)C2(F)F)c(=O)n1,Potency,HEK293,6.51 µM (active)
same,Potency,NIH3T3,4.11 µM (active)
CCn1c(-c2nonc2N)nc2c(C#CCO)ncc(OCCCN)c21,Potency,HEK293,7.31 µM (active)
same,outcome,HaCat [1],inactive
same,outcome,NIH3T3,inactive
same,outcome,HACAT [2],inactive
CCc1ccccc1OC[C@@H](O)CN[C@H]1CCCc2ccccc21,Potency,HEK293,23.1 µM (active)
same,outcome,HaCat [1],inactive
same,max response,NIH3T3,-24.4%
same,outcome,HACAT [2],inactive
CCc1cnc(N2CCC(c3nc(COc4ccc(-n5cnnn5)cc4)cs3)CC2)nc1,Potency,HEK293,13 µM (active)
same,outcome,HaCat [1],inactive
same,max response,NIH3T3,-9.02%
same,outcome,HACAT [2],inactive
C=C1C(=O)OC2/C=C(/C)C3=CC(=O)C(C)(CC(OC(=O)/C(C)=C/COC(C)=O)C12)O3 (stereo unspecified),Potency,HEK293,2 µM (active)
same,Potency,NIH3T3,3.99 µM (active)
COc1ccc(CCc2nc3c(C)c(-c4c(C)noc4C)c(C)cc3n2CCN2CCOCC2)cc1,Potency,HEK293,23.1 µM (active)
same,max response,HaCat [1],-20.3%
same,max response,NIH3T3,-12.8%
c1ccc(-c2cnn3cc(-c4ccc(OCCN5CCOCC5)cc4)cnc23)cc1,Potency,HEK293,2.31 µM (active)
same,outcome,HaCat [1],inactive
same,outcome,HACAT [2],inactive
Cc1cc(-c2cnc(N)c3c(-c4ccc5scnc5c4)csc23)n(C)n1,Potency,HEK293,8.2 µM (active)
same,max response,HaCat [1],-13.1%
same,Potency,NIH3T3,11.6 µM (active)
